Among the test systems are SN12C renal; UO-31 renal; TK-10 renal; ACHN renal; CAKI-1 renal; A498 renal; CCRF-CEM leukemia; MOLT-4 leukemia; SR leukemia.
Common to all, as to experiment: NCI-60 one-dose screen, 48 h (100 = growth as untreated, 0 = no growth, -100 = all killed)
What all share (details): 10 µM

The structures appear in SMILES notation. Compounds without any hit were thinned out: in the full panel of roughly 83,000, 20% have a hit.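 Activity criterion: percent growth below 10, measured after cells in 96-well plates were exposed to a single compound concentration for 48 hours.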 Values without a mark were called inactive. The source made the active and inactive calls.

As to `CC1(C)Cc2c(sc3ncn4nc(-c5ccc(O)cc5)nc4c23)CO1`, the growth in the assay on SN12C renal is 63.5%; with UO-31 renal it was 44.3%; in the assay with TK-10 renal, 56.4%; in the assay with ACHN renal, 67.6%; with CAKI-1 renal, 76.7%; in the assay with A498 renal it was -9.39% (active). For the same compound, the growth in the assay with CCRF-CEM leukemia was 70.5%; in the assay on MOLT-4 leukemia it was 69.4%; in the assay on SR leukemia it was 22.8%.
Consider `COc1ccc(Cl)cc1-n1nnc(-c2nc3ccccc3[nH]2)c1N`, for which the growth in the assay on SN12C renal was 94.3%; in the assay with UO-31 renal, 71.9%; with TK-10 renal, 85.9%; in the assay on ACHN renal, 51.4%; in the assay on CAKI-1 renal, 67.7%; in the assay with A498 renal, 89.3%. Also, the growth in the assay with CCRF-CEM leukemia was 104%; in the assay with MOLT-4 leukemia it was 98.5%; in the assay on SR leukemia, 71.8%.
`COc1cc(C2CC(c3ccc(Nc4ccnc5cc(Cl)ccc45)cc3)=NN2c2ccc(Cl)cc2)cc(OC)c1OC` (stereo unspecified): the growth is 59.5% with SN12C renal; 18.4% in the assay with UO-31 renal; 64.1% with TK-10 renal; 38% with ACHN renal; 18.6% in the assay on CAKI-1 renal; 52.3% with A498 renal. Further, the growth was 28% with CCRF-CEM leukemia, 31.5% in the assay with MOLT-4 leukemia and 12.2% with SR leukemia.
As for `CCCC(F)C(=O)O` (stereo unspecified), the growth in the assay on SN12C renal is 100%; in the assay on UO-31 renal, 77.7%; with TK-10 renal, 98%; with ACHN renal, 106%; in the assay with CAKI-1 renal it was 86.2%; with A498 renal, 98.5%. Besides, the growth is 94.5% in the assay with CCRF-CEM leukemia, 93% in the assay with MOLT-4 leukemia and 91.2% with SR leukemia.
With `O=C1/C(=C\c2ccc(Br)cc2)CN(C(=O)c2ccccc2F)C/C1=C\c1ccc(Br)cc1`, the growth with SN12C renal is 14.4%; with UO-31 renal it was -53.6% (active); in the assay with TK-10 renal it was 55.2%; in the assay with ACHN renal it was 32.3%; in the assay with CAKI-1 renal it was 7.2% (active); in the assay with A498 renal, 74.9%. Further, the growth is -10.4% (active) with CCRF-CEM leukemia, 4.49% (active) in the assay on MOLT-4 leukemia and -27.4% (active) in the assay on SR leukemia.
For the compound `Nc1c(C(=O)Nc2ccccc2)sc2nc3c(cc12)CCCC3`, the growth with SN12C renal was 40.1%; in the assay with UO-31 renal, 44.7%; in the assay on TK-10 renal, 71.7%; in the assay on ACHN renal, 51.5%; with CAKI-1 renal, 26.7%; in the assay with A498 renal it was -8.95% (active). For the same compound, the values for the growth in the assay with CCRF-CEM leukemia, in the assay on MOLT-4 leukemia and with SR leukemia were 13.1%, 15.7% and 10.8%, respectively.
With `S=C1SCC(c2ccccc2)S1` (stereo unspecified), the growth in the assay with SN12C renal was 101%; in the assay on UO-31 renal, 104%; with TK-10 renal, 107%; with ACHN renal, 101%; in the assay with CAKI-1 renal, 97.1%; in the assay on A498 renal, 102%. Further, the growth in the assay with CCRF-CEM leukemia was 101%; in the assay on MOLT-4 leukemia, 107%; in the assay on SR leukemia, 103%.
Regarding `CCCCCCc1cc(N=Nc2ccc(S(=O)(=O)Nc3cc(C)nc(C)n3)cc2)c(O)cc1O`, the growth with SN12C renal was 97.2%; with UO-31 renal, 74.5%; in the assay with TK-10 renal, 107%; in the assay with ACHN renal it was 99.1%; in the assay on CAKI-1 renal, 98.9%; with A498 renal, 98.7%. Further, the figures for the growth in the assay on CCRF-CEM leukemia, with MOLT-4 leukemia and in the assay with SR leukemia were 94.8%, 88.7% and 91.9%, respectively.
In the case of `CC(=O)N(C)c1ccc(Nc2ccc(Nc3ccc(N(C)C(C)=O)cc3)c3c2C(=O)c2ccccc2C3=O)cc1`, the growth with SN12C renal was 71.4%; with UO-31 renal, 25.9%; with TK-10 renal, 79%; in the assay with ACHN renal, 64.3%; in the assay on CAKI-1 renal it was 30.2%; in the assay on A498 renal, 110%. The results for the growth in the assay with CCRF-CEM leukemia, in the assay on MOLT-4 leukemia and in the assay on SR leukemia were 55.7%, 56.8% and 72.6%, respectively.
As to `O=C(Nc1ccncc1)C(=O)c1cn(S(=O)(=O)c2cc(Cl)cc(Cl)c2)c2ccccc12`, the growth in the assay with SN12C renal was 73.5%; with UO-31 renal, 75.2%; in the assay on TK-10 renal, 73.1%; in the assay on ACHN renal it was 68.4%; in the assay on CAKI-1 renal, 54.5%; with A498 renal, 63.1%. Moreover, the growth in the assay on CCRF-CEM leukemia was 67.9%; in the assay on MOLT-4 leukemia it was 73%; in the assay with SR leukemia, 38%.
Turning to `O=C(Nc1cccc(-n2cc(-c3ccncc3)c(-c3ccc(O)c(Cl)c3)n2)c1)c1cccc(C(F)(F)F)c1`, the growth with SN12C renal is 49.9%; in the assay on UO-31 renal, 15.8%; in the assay on TK-10 renal, 46.9%; in the assay with ACHN renal, 29.6%; with CAKI-1 renal it was 12.2%; in the assay with A498 renal, 57.7%. In addition, the growth in the assay on CCRF-CEM leukemia is 19.8%; with MOLT-4 leukemia, 29.8%; in the assay with SR leukemia, 18.4%.
Turning to `COc1ccc([N+](=O)[O-])c(C(=O)O)c1`, the growth in the assay on SN12C renal was 99.9%; in the assay with UO-31 renal, 88%; with TK-10 renal, 104%; in the assay on ACHN renal it was 105%; in the assay on CAKI-1 renal, 95.7%; in the assay with A498 renal, 85.6%. Further, the growth in the assay with CCRF-CEM leukemia is 112%; in the assay on MOLT-4 leukemia it was 74.4%; with SR leukemia, 93.8%.
For the compound `C#Cc1ccc(-n2c(/C=C/c3ccc(C(F)(F)F)cc3)nc3ncccc3c2=O)cc1`, the growth with SN12C renal was 26.6%; in the assay with UO-31 renal, 11.6%; in the assay on TK-10 renal, 11.4%; in the assay on ACHN renal, 19%; in the assay with CAKI-1 renal, 14.9%; with A498 renal it was 43.7%. Moreover, the growth was 3.18% (active) with CCRF-CEM leukemia, 10.2% with MOLT-4 leukemia and 0.507% (active) in the assay with SR leukemia.
For `O=C(CCCCC[P+](c1ccccc1)(c1ccccc1)c1ccccc1)NC(COC(=O)C(Cl)Cl)(COC(=O)C(Cl)Cl)COC(=O)C(Cl)Cl`, the growth in the assay with SN12C renal is 96.8%; in the assay with UO-31 renal it was 94%; in the assay on TK-10 renal, 87.4%; in the assay on ACHN renal it was 113%; with CAKI-1 renal it was 107%; in the assay on A498 renal, 89.7%. The growth with CCRF-CEM leukemia is 88.7%; with MOLT-4 leukemia it was 97.6%; in the assay on SR leukemia it was 88.8%.

Source of the values: PubChem BioAssay (NCI).
